Reference: PubChem BioAssay AID626 (Vanderbilt High Throughput Screening Facility, 2007)
The campaign covered roughly 64,000 compounds. About 1,900 (3%) were called active. The entries come from a sample that favours actives as a whole. Values without a mark were called inactive.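 How the source made its calls: active means fluorescence rise, raw or as B-score row- and column-corrected plate score, outside the 99.7% band of its plate's samples, either direction; inactive means the rest.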

Tested on: Muscarinic acetylcholine receptor M1
Assay: M1 muscarinic receptor agonists, primary screen, CHO-M1 cells, Fluo-4 calcium, agonist mode (AID 626)
Conditions: Fluo-4 calcium fluorescence, at 10 µM, stronger effect = higher value

Row | SMILES | B-score
1 | CCOc1nc(-c2ccc(OC)cc2)ccc1-c1noc(-c2cc(OC)c(OC)c(OC)c2)n1 | 9.6 (active)
2 | c1ccc(CSc2nnc(-c3ccco3)n2Cc2ccccc2)cc1 | 1.61
3 | O=C(NCCc1ccc2c(c1)OCCO2)c1cc2ccccc2o1 | 5.92 (active)
4 | Cc1ccc(Cc2nc(-c3cccc(C)c3)no2)cc1 | -0.177
5 | C/C(Cl)=C\Cn1c(Nc2cccc(C)c2)nc2c1c(=O)n(C)c(=O)n2C | 0.177
6 | COc1ccc(CCNC(=O)C2CCN(c3nn4c(=O)cc(C)nc4s3)CC2)cc1OC | 4.73 (active)
7 | Cn1c(=O)c(=O)n(C)c2cc(S(=O)(=O)NCCc3ccccc3)ccc21 | 0.704
8 | O=C(COc1ccccc1)NCc1ccc2c(c1)OCO2 | 0.038
9 | FC(F)(F)COc1nc(N2CCCCC2)nc(N2CCNCC2)n1 | 6.73 (active)
10 | Cc1nc2cc(S(=O)(=O)C(F)(F)F)ccc2s1 | 0.0196
11 | OCCCN1c2ccccc2Nc2nnc(-c3ccccc3)cc21 | 2.37
12 | CCOC(=O)CSc1nc2c(c(=O)n(C)c(=O)n2C)n1Cc1ccccc1F | -0.066
13 | CCOc1ccc(NCCC(=O)c2ccc3c(c2)OCO3)cc1 | -0.0168
14 | Cc1cc(C)n(C(=O)c2ccc(C)c(S(=O)(=O)N3CCOCC3)c2)n1 | -0.672
15 | O=C(CC(Cc1ccccc1)C(=O)O)NCCc1ccc2c(c1)OCO2 (stereo not given) | -0.0151
16 | CCOc1cccc(-n2nnnc2-c2ccc(OC)cc2)c1 | -0.152
17 | CCOC(=O)C1CCCN(C(=O)c2cncc(Br)c2)C1 (stereo not given) | -0.115
18 | CCN(CC)CCN1C(=O)C(=O)/C(=C(/O)c2ccc(OC)c(OC)c2)C1c1ccccn1 (stereo not given) | -0.817
19 | Cc1nc(CNS(=O)(=O)c2ccc(Oc3ccccc3)cc2)cs1 | 3.97 (active)
20 | COc1ccccc1NC1=NC(c2ccc(Cl)cc2)N=C(N)N1 (stereo not given) | 2.75 (active)
21 | CCOCCCNC(=O)Cc1cc(=O)[nH]c(=O)[nH]1 | -0.622
22 | N#C/C=C\Oc1ccc(Cl)cc1N | 0.000464

Row | SMILES | B-score
23 | COc1ccccc1N1CCN(C(=O)c2cc(-c3ccc(Cl)c(Cl)c3)on2)CC1 | -0.0802
24 | Cn1c(=NC(=O)CSCC(=O)N2CCCCC2)sc2ccccc21 | -0.071
25 | CCOC(=O)Nc1ccccc1N1C(=O)c2ccccc2C1=O | -0.565
26 | O=C(Nc1ccccc1)c1cccnc1Nc1ccccc1 | 1.29
27 | CCSc1nc(C)nc2c1oc1ccccc12 | 0.362
28 | CCOc1ccc2[nH]c(=O)c(CN(Cc3nnnn3Cc3ccccc3)CC3CCCO3)cc2c1 (stereo not given) | 3.01 (active)
29 | COc1ccc(NS(=O)(=O)c2ccc(NC(C)=O)cc2)cc1OC | 0.127
30 | COCCn1c(CN(Cc2ccccc2)Cc2ccccc2)nc2c1c(=O)n(C)c(=O)n2C | 0.66
31 | CCOC(=O)Cn1c(=O)oc2cc(S(=O)(=O)N(C)Cc3ccco3)ccc21 | -0.339
32 | CCN1C(=O)CS/C1=N\c1nccs1 | 0.514
33 | CCc1nc(Nc2ccc3nccnc3c2)c2oc3ccccc3c2n1 | 3.77 (active)
34 | O=C(c1ccco1)N(Cc1nc2ccccc2c(=O)[nH]1)C1CCCC1 | 1.19
35 | COc1ccc(-c2cn3ccsc3n2)cc1 | 0.708
36 | O=C(Nc1cccc(C(=O)N2CCCC2)c1)c1ccccc1 | 0.113
37 | CCCCn1c(SCC(=O)NCC2CCCO2)nc2ccc(N3CCOCC3)cc2c1=O (stereo not given) | 0.658
38 | CCSc1ncnc2c(C#N)c3n(c12)CCCCC3 | -0.0416
39 | COC(=O)c1ccc(NC(=O)c2ccco2)cc1 | -0.218
40 | CNC(=O)c1c(NC(=O)c2ccc(S(=O)(=O)N3CCOCC3)cc2)sc2c1CCC2 | -0.0829
41 | COC(=O)c1ccccc1NC(=O)c1cncc(Br)c1 | 0.529
42 | COc1ccccc1NC(=O)CSc1nnc(Cc2cccn2C)n1-c1ccc(F)cc1 | -0.202
43 | CC(C)C1Cc2c(sc3c2c(=O)n(-c2ccccc2)c2nncn32)CO1 (stereo not given) | -0.132
44 | Cc1ccc(Cn2ccc(NC(=O)c3cc(C(C)C)on3)n2)cc1 | -1.01

Row | SMILES | B-score
45 | O=S(=O)(CCc1nc2ccccc2o1)c1ccc(Cl)cc1 | 0.134
46 | CCC(Oc1ccccc1)C(=O)NCc1cccnc1 (stereo not given) | -0.899
47 | c1ccc(Cc2nn3c(Cn4cnc5ccccc54)nnc3s2)cc1 | 0.391
48 | Cc1cccc2cc(CN(Cc3nnnn3Cc3ccccc3)C3CCCC3)c(=O)[nH]c12 | 0.299
49 | CC12C(=O)N(n3cnnc3)C(=O)C1C1C=CC2C1 (stereo not given) | 0.0714
50 | Cc1cc(NC(=O)COc2ccc(Cl)cc2Cl)n(CCC#N)n1 | -2.93 (active)
51 | O=c1c2ccccc2nc(CSc2nnnn2-c2ccccc2)n1-c1ccccc1 | -1.38
52 | Cn1c(SCC(=O)c2cccs2)nnc1-c1ccco1 | -0.304
53 | O=C(CCSc1ccccc1)NCCSc1ccccn1 | -0.157
54 | O=C(O)c1ccc(COCC(F)(F)F)cc1 | 3 (active)
55 | O=C(CC1Oc2ccccc2NC1=O)NCCCN1CCN(Cc2ccccc2)CC1 (stereo not given) | -0.153
56 | COc1ccc(-c2csc(N3CCN(Cc4ccc5c(c4)OCO5)CC3)n2)cc1 | -0.173
57 | COCCN1C(=O)c2oc3c(C)cc(C)cc3c(=O)c2C1c1cccc(O)c1 (stereo not given) | 0.00288
58 | CCOC(=O)N1CCC(C(N)=O)CC1 | -0.221
59 | CN(C)S(=O)(=O)c1cccc(C(=O)Nc2cccnc2)c1 | 0.0444
60 | CCOc1cc(-c2nc3cc(C)ccn3c2NCC2CCCO2)ccc1O (stereo not given) | 5.56 (active)
61 | CCOC(=O)c1sc(NC(=O)CSc2ncccn2)c(C#N)c1C | 0.288
62 | COc1ccc2c(c1)C=CC1(O2)N(CCO)c2ccccc2C1(C)C (stereo not given) | 0.737
63 | CCN=C1SC(CC(=O)Nc2ccc(C)cc2)C(=O)N1CC (stereo not given) | 5.15 (active)
64 | CCOC(=O)c1ccccc1NC(=O)CC1Nc2ccccc2NC1=O (stereo not given) | 14.3 (active)
65 | O=S(=O)(NCC1CCCO1)c1ccc2ccccc2c1 (stereo not given) | 0.554
